Records with an inconclusive call do not appear. Activity calls are given as the source filed them. Unless noted, calls come from the whole dose curve; as a rule, active = well fitted curve in the direction sought with a large enough effect in the repeat runs; inconclusive = weak or mixed curves; inactive = no such curve, though single readings can be large; an effect the other way counts as inactive or inconclusive.
How the values were obtained:
[1] = A CellTox Green Cytotoxicity Assay to monitor cytotoxicity in HEK293 cells - 32 hour (AID 1224881); note: nearly all actives have a fitted effect of over 40% in size; note: potency is the fitted concentration of half-maximal effect
Method in brief: (§1)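 Fluorescence intensity, read at 0, 8, 16, 24, 32 and 40 h of compound treatment, reflected dye binding to DNA of dead HEK293 cells; compounds (23 nL, DMSO) were added 5 h after plating cells with reagent.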

[2] = A CellTox Green Cytotoxicity Assay to monitor cytotoxicity in HepG2 cells - 0 hour (AID 1224882); note: nearly all actives have a fitted effect of over 35% in size
Method in brief: (§2)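 Using 1536-well format, dye-containing HepG2 suspension was seeded, allowed 5 h at 37 C/5% CO2, dosed by pintool with compounds, positive and negative controls, and imaged for fluorescence across 40 h.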

[3] = A CellTox Green Cytotoxicity Assay to monitor cytotoxicity in HepG2 cells - 32 hour (AID 1224883); note: nearly all actives have a fitted effect of over 50% in size; note: potency is the fitted concentration of half-maximal effect
Method in brief: as §2

[4] = A CellTox Green Cytotoxicity Assay to monitor cytotoxicity in HEK293 cells - 8 hour (AID 1224884); note: nearly all actives have a fitted effect of over 35% in size
Method in brief: as §1

[5] = qHTS RealTime-Glo MT Cell Viability Assay in HepG2 cells - 16 hour (AID 1224885); note: nearly all actives have a fitted effect of over 50% in size
Method in brief: (§3)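 HepG2 cells were seeded at 600 cells/well together with NanoLuc luciferase and a cell-permeant prosubstrate, preincubated 5 h at 37 C/5% CO2, then pin-dosed with compounds in DMSO. Nonlytic luminescence from viable cells was read at each time point.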

[6] = qHTS RealTime-Glo MT Cell Viability Assay in HEK293 cells - 24 hour (AID 1224886); note: nearly all actives have a fitted effect of over 50% in size; note: potency is the fitted concentration of half-maximal effect
Method in brief: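 HEK293 cells were seeded at 600 cells/well together with NanoLuc luciferase and cell-permeant prosubstrate, preincubated 5 h at 37 C/5% CO2, then given compound in DMSO by pintool. Luminescence from viable-cell prosubstrate reduction was read repeatedly over 40 h.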

[7] = qHTS RealTime-Glo MT Cell Viability Assay in HEK293 cells - 8 hour (AID 1224887); note: top concentration of the series differs between compounds; nearly all actives have a fitted effect of over 50% in size
Method in brief: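 Viable HEK293 cells reduce a cell-permeant prosubstrate; the product diffuses out and is consumed by NanoLuc in the medium to give light. Compounds went in after a 5 h incubation and plates were read over the treatment course.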

[8] = A CellTox Green Cytotoxicity Assay to monitor cytotoxicity in HEK293 cells - 16 hour (AID 1224888); note: nearly all actives have a fitted effect of over 35% in size
Method in brief: as §1

[9] = qHTS RealTime-Glo MT Cell Viability Assay in HepG2 cells - 0 hour (AID 1224889); note: nearly all actives have a fitted effect of over 50% in size
Method in brief: as §3

[10] = A CellTox Green Cytotoxicity Assay to monitor cytotoxicity in HepG2 cells - 8 hour (AID 1224890); note: nearly all actives have a fitted effect of over 45% in size
Method in brief: as §2

[11] = qHTS assay to identify small molecule antagonists of the estrogen receptor alpha (ER-alpha) signaling pathway using the BG1 cell line in the presence of 0.1 nM 17-beta-estradiol - cell viability counter screen (AID 1259241); note: nearly all actives have a fitted effect of over 40% in size
Method in brief: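 Cytotoxicity counter-screen: live-cell protease activity measured by fluorescence (30 min reagent step) in the same wells. Cells were VM7Luc4E2 with endogenous ER-alpha and ERE-driven luciferase, treated 22 hr at 37C alongside 0.1 nM 17beta-estradiol final.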

[12] = qHTS assay to identify small molecule antagonists of the androgen receptor (AR) signaling pathway using the MDA cell line in the presence of 0.5 nM R1881 - cell viability counter screen (AID 1259242); note: nearly all actives have a fitted effect of over 45% in size
Method in brief: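 Viability of MDA-kb2 cells was multiplexed with the luciferase AR readout; after 16 hr with compounds and R1881 at 0.5 nM final, CellTiter-Fluor fluorescence was recorded.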

[13] = biological target: Androgen receptor (Homo sapiens) (UniProt P10275); test: qHTS assay to identify small molecule antagonists of the androgen receptor (AR) signaling pathway using the MDA cell line in the presence of 0.5 nM R1881 (AID 1259243); note: nearly all actives have a fitted effect of over 50% in size
Method in brief: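 Reporter cells cultured without CO2 receive test chemicals, then 0.5 nM R1881 final; after 16 hr at 37C, ONE-Glo is added and light output recorded.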

[14] = qHTS assay to identify small molecule phospholipidosis (PLD) inducers (AID 1259344; active = well fitted curve in the direction sought with a large enough effect; an effect the other way counts as inactive or inconclusive)
Method in brief: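 HepG2 cells, 900/well, treated with compound plus LipidTOX Red for 24 h at 37 C; amiodarone positive and DMSO negative controls. Fixed with paraformaldehyde/Hoechst, then high-content imaging scored LipidTOX pit count and integrated intensity per well and per cell.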

[15] = qHTS assay to identify small molecule HDAC inhibitors (AID 1259364);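 note: wild-type HCT-116 cells with endogenous class I/II HDAC activity; top concentration of the series differs between compounds; nearly all actives have a fitted effect of over 45% in size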
Method in brief: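 Read-out: luminescence of HDAC-Glo I/II reagent, 30 min RT, reflecting class I/II deacetylase activity in whole HCT-116 cells pre-exposed 2 h to DMSO-dissolved compounds.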

[16] = qHTS assay to identify small molecule agonists of the sonic hedgehog signaling (Shh) pathway - cell viability counter screen (AID 1259366); note: nearly all actives have a fitted effect of over 50% in size
Method in brief: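 Cytotoxicity counter screen: CellTiter-Fluor reagent added after 23 h compound exposure, then 1 h at 37C and fluorescence read. Cells were 3T3 Gli1-Luc, seeded 2,000 per well and dosed 4 h post-plating.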

[17] = qHTS assay to identify small molecule antagonists of the sonic hedgehog signaling (Shh) pathway - cell viability counter screen (AID 1259367); note: nearly all actives have a fitted effect of over 55% in size
Method in brief: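 NIH/3T3-derived Gli1-Luc reporter cells, 2,000/well, plated 4 hr before compound addition, then stimulated with conditioned medium for 24 hr at 37C. Viability measured in the same wells by CellTiter-Fluor fluorescence, reagent added at 23 hr for 1 hr.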

[18] = qHTS assay to identify small molecule agonists of the sonic hedgehog signaling (Shh) pathway (AID 1259368; calls by dose curve;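 note: NIH/3T3-derived 3T3Gli1-Luc cells carrying a stable Gli1-driven firefly luciferase reporter; series mostly up to about 92 µM; nearly all actives have a fitted effect of over 15% in size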)
Method in brief: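 A Gli1 transcriptional response element controlled firefly luciferase in 3T3Gli1-Luc cells. Compounds and a positive control were added 4 hr after plating, and cells were incubated a further 24 hr at 37 C before luminescence detection.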

[19] = qHTS assay to identify small molecule HDAC inhibitors - cell viability counter screen (AID 1259365)
Method in brief: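 CellTiter-Glo luminescence (30 min, room temperature) reported viability after a 2 h compound exposure at 37 C. Cells: wild-type HCT-116, 1,500 per well, seeded the night before.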

[20] = biological target: Estrogen receptor (Homo sapiens) (UniProt P03372); test: qHTS assay to identify small molecule antagonists of the estrogen receptor alpha (ER-alpha) signaling pathway using the BG1 cell line in the presence of 0.1 nM 17-beta-estradiol (AID 1259244); note: nearly all actives have a fitted effect of over 50% in size; note: potency is the fitted concentration of half-maximal effect
Method in brief: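 Estradiol at 0.1 nM (final) stimulates the endogenous ER-alpha of VM7Luc4E2 cells carrying an ERE-driven luciferase; compounds are co-incubated 22 h at 37C and luciferase output quantified by luminescence.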

Measured: Potency

Chain of Androgen receptor (Homo sapiens) (P10275 whole entry, looked up): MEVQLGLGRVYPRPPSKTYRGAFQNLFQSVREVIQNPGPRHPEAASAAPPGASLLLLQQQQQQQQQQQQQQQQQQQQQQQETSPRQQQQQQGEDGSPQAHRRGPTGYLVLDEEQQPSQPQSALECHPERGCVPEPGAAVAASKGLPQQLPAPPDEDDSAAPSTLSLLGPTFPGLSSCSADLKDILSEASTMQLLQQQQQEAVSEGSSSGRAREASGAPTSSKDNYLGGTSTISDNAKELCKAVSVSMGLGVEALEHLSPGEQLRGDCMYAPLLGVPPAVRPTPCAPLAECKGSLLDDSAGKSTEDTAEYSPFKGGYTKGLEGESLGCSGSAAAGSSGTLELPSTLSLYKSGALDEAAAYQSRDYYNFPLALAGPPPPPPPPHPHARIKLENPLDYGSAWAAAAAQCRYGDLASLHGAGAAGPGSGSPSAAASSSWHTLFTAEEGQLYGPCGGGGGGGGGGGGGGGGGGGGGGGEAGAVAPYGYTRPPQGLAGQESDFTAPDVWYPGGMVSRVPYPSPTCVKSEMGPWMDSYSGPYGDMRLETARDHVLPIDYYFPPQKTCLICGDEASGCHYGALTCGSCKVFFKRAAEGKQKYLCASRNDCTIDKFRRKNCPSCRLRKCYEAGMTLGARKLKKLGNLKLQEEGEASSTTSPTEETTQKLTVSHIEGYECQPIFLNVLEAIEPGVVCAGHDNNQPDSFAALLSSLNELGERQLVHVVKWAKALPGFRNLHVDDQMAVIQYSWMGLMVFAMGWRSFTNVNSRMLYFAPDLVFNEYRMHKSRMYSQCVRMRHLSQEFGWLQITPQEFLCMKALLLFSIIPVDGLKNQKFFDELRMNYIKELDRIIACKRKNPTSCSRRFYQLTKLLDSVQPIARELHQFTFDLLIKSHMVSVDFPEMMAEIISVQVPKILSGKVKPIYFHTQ
Chain of Estrogen receptor (Homo sapiens) (P03372 whole entry, looked up): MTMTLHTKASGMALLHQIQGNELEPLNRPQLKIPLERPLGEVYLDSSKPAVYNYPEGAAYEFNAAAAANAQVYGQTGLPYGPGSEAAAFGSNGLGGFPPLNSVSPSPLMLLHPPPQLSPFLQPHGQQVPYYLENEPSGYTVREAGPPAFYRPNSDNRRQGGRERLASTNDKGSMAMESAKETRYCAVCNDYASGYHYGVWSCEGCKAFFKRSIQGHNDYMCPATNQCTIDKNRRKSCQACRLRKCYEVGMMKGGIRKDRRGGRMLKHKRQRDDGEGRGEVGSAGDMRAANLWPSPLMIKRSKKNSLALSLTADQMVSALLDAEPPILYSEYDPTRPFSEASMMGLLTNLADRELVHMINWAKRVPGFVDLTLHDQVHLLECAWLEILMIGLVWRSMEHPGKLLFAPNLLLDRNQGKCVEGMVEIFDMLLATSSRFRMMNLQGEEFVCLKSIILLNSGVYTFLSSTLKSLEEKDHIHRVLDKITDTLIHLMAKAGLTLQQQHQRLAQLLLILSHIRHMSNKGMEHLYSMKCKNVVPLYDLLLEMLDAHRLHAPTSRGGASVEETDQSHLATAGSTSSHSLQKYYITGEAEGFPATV

NC(=S)N/N=C/c1cccnc1
not listed: [19] | [20]
inactive: all other assays above

Cn1c(NCCN(CCO)CCCc2ccc([N+](=O)[O-])cc2)cc(=O)n(C)c1=O
not listed: [13] | [20]
inactive: all other assays above

CC1CCc2cc(F)cc3c(=O)c(C(=O)O)cn1c23 (centres undefined)
not listed: [13] | [20]
inactive: all other assays above

C=CCCCCCC
not listed: [13] | [14]
inactive: all other assays above

COCCOCCOCCOCCOC
not listed: [14] | [19]
inactive: all other assays above

CCOc1ccc2[nH]cc(C(=O)NCc3ccccc3)c(=O)c2n1
active: [20] 54.5 µM
not listed: [13] | [14]
inactive: all other assays above

CC(C)NCC(O)COc1ccc(CC(N)=O)cc1 (centres undefined)
not listed: [13] | [14] | [19]
inactive: all other assays above

COC(=O)C(C)=O
not listed: [13] | [14]
inactive: all other assays above

CC(C)CC=O
not listed: [13] | [14] | [20]
inactive: all other assays above

CN1CCC[C@@H]1c1cccnc1
not listed: [10] | [13] | [19] | [20]
inactive: all other assays above

CC(C)c1cccc(C(C)C)c1NC(=O)NS(=O)(=O)c1cc(C(C)(C)O)co1
not listed: [13] | [14] | [20]
inactive: all other assays above

CCN(CC)CCc1nc(-c2ccccc2)no1
not listed: [5] | [13] | [16] | [19] | [20]
inactive: all other assays above

Cc1cc(CC(=O)O)c(C)n1-c1ccc(Cl)cc1
not listed: [5] | [13] | [19] | [20]
inactive: all other assays above

O=C=NC1CCC(CC2CCC(N=C=O)CC2)CC1 (centres undefined)
active: [1] 54.9 µM
not listed: [7] | [12] | [13] | [14] | [16] | [17] | [20]
inactive: all other assays above

CC[C@]12CCCN3CCc4c(n(c5ccccc45)C(=O)C1)[C@@H]32
active: [3] 6.74 µM | [6] 4.77 µM
not listed: [7] | [16] | [17] | [20]
inactive: all other assays above

Cc1ccc(C(C)c2ccc(C)c(C)c2)cc1C
not listed: [5] | [13] | [14] | [20]
inactive: all other assays above
